Results filed as inconclusive are left out. A number with no mark means an inactive call. Activity calls are given as the source filed them. Calls come from the whole dose curve; as a rule, active = well fitted inhibition curve with a large enough effect; inconclusive = small, poorly fitted or top-dose-only effect; inactive = flat fitted curve, though single readings scatter.
test system: W2; assay: qHTS profiling for inhibitors of Plasmodium falciparum proliferation (AID 504749);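 for activity, negative = inhibition: 0% = DMSO vehicle and full inhibition = artemisinin control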; details: P. falciparum in erythrocytes, SYBR Green DNA, 72 h; series mostly up to 28.7 µM; activity, negative = inhibition: at the top concentration
Summary of the method: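 Parasite proliferation within erythrocytes, 72 h exposure. Endpoint: SYBR Green I fluorescence after overnight lysis at room temperature. Controls: 0.29 uM artemisinin, DMSO.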
Note: nearly all actives have a fitted effect of over 60% in size.
Potency is the fitted concentration of half-maximal effect.

Row | Structure (SMILES) | activity, negative = inhibition | Potency
1 | Cc1ccc(=O)n(-c2ccccc2)c1 | 12.6% | 
2 | Cc1nc2c([nH]1)c(=O)n(C)c(=O)n2Cc1ccco1 | -13.7% | 
3 | CC(=O)Nc1nnc(S(N)(=O)=O)s1 | 12.4% | 
4 | NC(=O)N1c2ccccc2C=Cc2ccccc21 | -4.63% | 
5 | O=C(O)CCCCCCCC(=O)O | 0.678% | 
6 | NC(=O)c1cn(Cc2c(F)cccc2F)nn1 | 14.2% | 
7 | O=C(O)CN(CCOCCOCCN(CC(=O)O)CC(=O)O)CC(=O)O | 5.05% | 
8 | CC1=C(C)C(=O)C(CCCCC#CCCCC#CCO)=C(C)C1=O |  | 6.01 µM (active)
9 | CCCCNc1ccc(C(=O)OCCN(C)C)cc1 | 21% [at 12.8 µM] | 
10 | CN1C[C@H](C(=O)N[C@]2(C)O[C@@]3(O)[C@@H]4CCCN4C(=O)[C@H](Cc4ccccc4)N3C2=O)C[C@@H]2c3cccc4[nH]cc(c34)C[C@H]21 |  | 1.51 µM (active)
11 | CCN(Cc1ccncc1)C(=O)C(CO)c1ccccc1 (centres undefined) | -2.51% | 
12 | CCN(CC)CC(=O)Nc1c(C)cccc1C | -0.717% | 
13 | CC(=O)[C@]1(O)Cc2c(O)c3c(c(O)c2[C@@H](O[C@H]2C[C@H](N)[C@H](O)[C@H](C)O2)C1)C(=O)c1ccccc1C3=O |  | 1.69 µM (active)
14 | CN(C)C/C=C(/c1ccc(Br)cc1)c1cccnc1 |  | 8.49 µM (active)
15 | CCn1cc(C(=O)O)c(=O)c2cc3c(cc21)OCO3 | -1.08% | 
16 | Nc1ncn([C@@H]2O[C@H](CO)[C@@H](O)[C@H]2O)c(=O)n1 | -1.3% | 
17 | CCCCCN(CCCCC)C(=O)C(CCC(=O)O)NC(=O)c1ccc(Cl)c(Cl)c1 (centres undefined) | -4.33% | 
18 | NC(N)=NC(=O)Cc1c(Cl)cccc1Cl |  | 6.75 µM (active)
19 | CCN(CC)CCNC(=O)c1ccc(NC(C)=O)cc1 | 8.78% | 
20 | O=C(O)CN(CCN(CC(=O)O)CC(=O)O)CCN(CC(=O)O)CC(=O)O | -3.36% | 
21 | COc1cc(C(=O)OCCCN2CCCN(CCCOC(=O)c3cc(OC)c(OC)c(OC)c3)CC2)cc(OC)c1OC |  | 3.01 µM (active)
22 | CC(C)NNC(=O)c1ccncc1 | 13.3% | 
23 | CC(=O)Oc1cc(C(C)C)c(OCCN(C)C)cc1C | -14.2% [at 12.8 µM] | 
24 | C[N+](C)(C)CCOC(N)=O | 6.44% | 
25 | NC(=O)c1ncn([C@@H]2O[C@H](CO)[C@@H](O)[C@H]2O)c1O | 0.994% | 

test system: CRL-7250; assay: Cytotoxic Profiling of Annotated Libraries Using Quantitative High-Throughput Screening (AID 1296008); details: Five cell lines viability, CellTiter-Glo ATP luminescence, 48-72 h; max response: stronger effect = lower value; for max response: % is set by controls: 0 for no effect and ±100 for the full control effect
Summary of the method: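 Compounds were pin-transferred onto cells and incubated 48 or 72 hr at 37 degree Celsius, 95% humidity. CellTiter-Glo was added, plates sat 10 min at room temperature, then ATP-coupled luminescence was imaged as the viability read-out.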

Row | Structure (SMILES) | max response [%] | outcome | Potency
26 | Cc1ccc(=O)n(-c2ccccc2)c1 | -4.72 |  | 
27 | Cc1nc2c([nH]1)c(=O)n(C)c(=O)n2Cc1ccco1 | 0.6 |  | 
28 | CC(=O)Nc1nnc(S(N)(=O)=O)s1 |  | inactive | 
29 | CCN(CC)CCNC(=O)c1cc(S(C)(=O)=O)ccc1OC | 1.79 |  | 
30 | NC(=O)N1c2ccccc2C=Cc2ccccc21 |  | inactive | 
31 | O=C(O)CCCCCCCC(=O)O | -17.5 |  | 
32 | NC(=O)c1cn(Cc2c(F)cccc2F)nn1 |  | inactive | 
33 | COC(=O)[C@@H](N)Cc1ccc(O)c(O)c1 | 0.35 |  | 
34 | O=C(O)CN(CCOCCOCCN(CC(=O)O)CC(=O)O)CC(=O)O |  | inactive | 
35 | CC1=C(C)C(=O)C(CCCCC#CCCCC#CCO)=C(C)C1=O | -2.8 |  | 
36 | CCCCNc1ccc(C(=O)OCCN(C)C)cc1 | 3.25 |  | 
37 | O=C(O)CP(=O)(O)O | -7.2 |  | 
38 | CN1C[C@H](C(=O)N[C@]2(C)O[C@@]3(O)[C@@H]4CCCN4C(=O)[C@H](Cc4ccccc4)N3C2=O)C[C@@H]2c3cccc4[nH]cc(c34)C[C@H]21 |  | inactive | 
39 | CCN(Cc1ccncc1)C(=O)C(CO)c1ccccc1 (centres undefined) | -20.8 |  | 
40 | CCOC(=O)c1cnc2c(cnn2CC)c1NN=C(C)C | 1.67 |  | 
41 | CC(C)[N+](C)(CCOC(=O)C1c2ccccc2Oc2ccccc21)C(C)C | -3.69 |  | 
42 | Cc1ccc(/C(=C\CN2CCCC2)c2ccccn2)cc1 | 0.263 |  | 
43 | O=C1CC2(CCCC2)CC(=O)N1CCCCN1CCN(c2ncccn2)CC1 |  | inactive | 
44 | CCN(CC)CC(=O)Nc1c(C)cccc1C | -12.2 |  | 
45 | CC(=O)[C@]1(O)Cc2c(O)c3c(c(O)c2[C@@H](O[C@H]2C[C@H](N)[C@H](O)[C@H](C)O2)C1)C(=O)c1ccccc1C3=O |  |  | 0.237 µM (active)
46 | C[n+]1cc2c3c(ccc2c2ccc4cc5c(cc4c21)OCO5)OCO3 |  |  | 1.84 µM (active)
47 | CN(C)C/C=C(/c1ccc(Br)cc1)c1cccnc1 |  | inactive | 
48 | CCn1cc(C(=O)O)c(=O)c2cc3c(cc21)OCO3 | -16.9 |  | 
49 | Nc1ncn([C@@H]2O[C@H](CO)[C@@H](O)[C@H]2O)c(=O)n1 |  |  | 7.5 µM (active)
